The results in this text go back to PubChem BioAssay.

Structures are written as SMILES. Values without a mark were called inactive. Active and inactive are the calls of the source. Cut-off read from the data, not from the text of the source, unless noted: active = inhibition above about 36%; inactive = the rest.

Assay [1] has as its system transactivating tegument protein VP16 (Human herpesvirus 1). As to the kind of experiment: compounds suppressing VP16-driven luciferase signal – cell-based, luminescence, single concentration, counter-screen for SRC2 inhibitor project (AID 652007). The conditions noted are these: cell-based VP16 transactivation luciferase reporter, at 8.9 µM, active compounds read high. (The purpose of a counterscreen is to sort out artefacts and off-target activity.)

Assay [2] addresses Nuclear receptor coactivator 2 (Homo sapiens) (UniProt Q15596). As to the kind of experiment: inhibition of GAL4-SRC2 driven luciferase expression – cell-based, luminescence, HEK293, triplicate, confirmation (AID 652008;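 active = mean inhibition above 46.5%, the solvent-only control mean plus 3 SD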;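 note: 0% = DMSO-treated cells and 100% = Gossypol at 36 µM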). The conditions noted are these: HEK293 GAL4-SRC2 luciferase reporter, at 8.9 µM, active compounds read high. A general note: Reporter assays use an easily measured gene product as a stand-in for the process of interest.

Chain of Nuclear receptor coactivator 2 (Homo sapiens) (Q15596 whole entry, looked up, the tested form may be a part): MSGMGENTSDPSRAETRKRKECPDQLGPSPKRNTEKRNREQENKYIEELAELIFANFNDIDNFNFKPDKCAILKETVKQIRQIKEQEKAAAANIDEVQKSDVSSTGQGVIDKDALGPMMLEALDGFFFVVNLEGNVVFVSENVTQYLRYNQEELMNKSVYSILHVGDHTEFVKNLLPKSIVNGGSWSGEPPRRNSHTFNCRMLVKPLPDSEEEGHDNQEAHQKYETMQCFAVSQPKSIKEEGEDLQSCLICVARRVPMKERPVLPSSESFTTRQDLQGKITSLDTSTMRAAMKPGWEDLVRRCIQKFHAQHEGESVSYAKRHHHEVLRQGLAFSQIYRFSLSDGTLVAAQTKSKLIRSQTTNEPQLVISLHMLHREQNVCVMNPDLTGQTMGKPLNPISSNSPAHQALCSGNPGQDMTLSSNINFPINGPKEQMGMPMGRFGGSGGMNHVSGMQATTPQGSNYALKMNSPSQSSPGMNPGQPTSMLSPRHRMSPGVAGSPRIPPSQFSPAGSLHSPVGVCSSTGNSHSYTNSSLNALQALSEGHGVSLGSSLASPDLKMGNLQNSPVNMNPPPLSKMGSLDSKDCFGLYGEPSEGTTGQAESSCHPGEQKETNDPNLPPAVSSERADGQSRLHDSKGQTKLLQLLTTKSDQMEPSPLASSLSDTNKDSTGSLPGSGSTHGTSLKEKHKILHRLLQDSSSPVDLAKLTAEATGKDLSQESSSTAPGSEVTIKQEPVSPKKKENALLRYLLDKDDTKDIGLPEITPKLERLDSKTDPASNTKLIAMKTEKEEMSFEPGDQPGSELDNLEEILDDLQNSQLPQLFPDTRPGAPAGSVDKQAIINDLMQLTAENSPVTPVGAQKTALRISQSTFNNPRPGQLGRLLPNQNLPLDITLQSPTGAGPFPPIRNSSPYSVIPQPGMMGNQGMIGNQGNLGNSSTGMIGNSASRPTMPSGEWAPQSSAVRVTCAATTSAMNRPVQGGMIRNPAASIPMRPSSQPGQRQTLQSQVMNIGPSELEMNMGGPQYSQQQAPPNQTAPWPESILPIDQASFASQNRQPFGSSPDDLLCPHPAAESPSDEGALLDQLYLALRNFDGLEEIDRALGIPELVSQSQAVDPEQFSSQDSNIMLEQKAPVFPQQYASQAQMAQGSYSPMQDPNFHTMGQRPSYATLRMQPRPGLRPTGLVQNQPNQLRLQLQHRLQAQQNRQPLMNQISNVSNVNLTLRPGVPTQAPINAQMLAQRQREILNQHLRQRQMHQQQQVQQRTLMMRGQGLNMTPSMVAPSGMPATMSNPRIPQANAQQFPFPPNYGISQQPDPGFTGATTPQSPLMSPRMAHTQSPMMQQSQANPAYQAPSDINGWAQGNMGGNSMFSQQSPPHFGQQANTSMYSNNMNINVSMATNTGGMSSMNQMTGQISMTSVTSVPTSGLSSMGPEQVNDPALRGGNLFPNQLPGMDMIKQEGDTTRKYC

The term inhibition denotes the change of the read-out against control, counted positive when it falls. `Oc1cccc2c(NC(=S)Nc3ccc(SC(F)F)cc3)cccc12`: the inhibition is -23.5% in assay [1] and 53.1% (active) in assay [2].

Take `O=C(NCc1cccnc1)/C(=C\c1ccc(-c2ccc(Cl)c(Cl)c2)o1)S(=O)(=O)c1ccccc1`: the figures for the inhibition in assay [1] and in assay [2] were 75.3% (active) and 66.9% (active), respectively.

As to `COc1ccc(CCNc2oc(Cc3cccc4ccccc34)nc2C#N)cc1OC`, the inhibition in assay [1] is -7.8%; in assay [2], 7.3%.

With `COc1cccc(Nc2nc(NCCO)c3ccccc3n2)c1`, the inhibition in assay [1] is -14.1%; in assay [2], 31.5%.

For the compound `O=C(Nc1nccs1)c1cc([N+](=O)[O-])ccc1Cl`, the inhibition in assay [1] is 12.7%; in assay [2], 42.9%.

In the case of `COc1ccccc1NC(=O)C(C)OC(=O)c1cc2ccccc2[nH]1` (stereo not given), the figures for the inhibition in assay [1] and in assay [2] were 15.9% and 17.2%, respectively.

On to `O=C(Nc1cccc(F)c1)c1cccnc1`, for which the inhibition in assay [1] is 1.51%; in assay [2], -2.72%.

On to `CC(C)N=C(NS(=O)(=O)c1ccccc1)C(Cl)(Cl)Cl`, for which the inhibition was 7.46% in assay [1] and 28.2% in assay [2].

Consider `COc1cccc(NC(=O)N2CCc3nc(Nc4ccc(C(C)C)cc4)ncc3C2)c1`, for which the inhibition in assay [1] is -73.3%; in assay [2], 7.35%.

On to `CN(C)Cc1ccc(-c2nc3cccc4c3n2CCNC4=O)cc1`, for which the inhibition in assay [1] was -27.9%; in assay [2], 6.56%.

Consider `CCOc1ccccc1N1CCN(C(=O)c2cc(-c3cc(OC)ccc3OC)nc3ccccc23)CC1`, for which the inhibition in assay [1] was -6.34%; in assay [2], 14.4%.

As for `CCN(CC)c1ccc(/C=N/Nc2nn[nH]n2)cc1`, the figures for the inhibition in assay [1] and in assay [2] were -13.6% and 43.4%, respectively.

As for `Cc1ccc(NC(=O)C2CCN(S(=O)(=O)c3cc([N+](=O)[O-])ccc3Cl)CC2)nc1`, the inhibition was 10.7% in assay [1] and 24.3% in assay [2].

Consider `O=C(NC1=NCCS1)C1COc2ccccc2O1` (stereo not given), for which the results for the inhibition in assay [1] and in assay [2] were 29.5% and 47.7% (active), respectively.

Regarding `Cc1ccc(-n2c(C)c([N+](=O)[O-])c3ccc(O)cc32)cc1`, the inhibition was 2.28% in assay [1] and 47.5% (active) in assay [2].
